The record followed here is PubChem BioAssay.

The target in the first assay is Calmodulin-1 (Homo sapiens) (UniProt P0DP23). The assay is described as follows: calcium-bound CALM1 binders on microarrays, profiling panel, artefact control for SMM control-protein annotation, biochemical, small-molecule microarray, Cy5-labelled CALM1, plus calcium (AID 1112).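 Also: score merges spot fluorescence with signal to noise from triplicate slides.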 To be noted: Cy5-CALM1 binding fluorescence, higher = more signal.
On to `CCOC(=O)C1=CC[C@@H](c2ccccc2)N(S(=O)(=O)c2ccc(C)cc2)[C@H]1C#N`, for which the composite z-score amounted to 0.658.
The same measure, in the same setting: under `COc1ccc([Si](C)(C)[C@H]2[C@H](CCO)O[C@@]3(C(=O)N(Cc4ccccc4)c4ccc(N(C=O)c5ccccc5)cc43)[C@@H]2C)cc1` stands 0.444; under `COc1cccc(C[C@H]2C[C@@H](CO[Si](C(C)C)(C(C)C)C(C)C)N3C(=O)[C@@]4(C(C)=O)O[C@@]23[C@@H]2C(=O)N(C)C(=O)[C@@H]24)c1`, -0.587; under `C=CC[C@@]1(C(=O)O)N=C(c2ccc(OCCCO)cc2)O[C@@H]1c1ccccc1CN=[N+]=[N-]`, 0.608.
On the same count and under the same terms, next, `CCCCNC(=O)c1ccc(C#C[Si](C)(C)C)c(OC(C)=O)c1`: -0.834.
Still for that read-out and setting: under `C=CCNC(=O)[C@H]1[C@@H]2C(=O)O[C@@H](c3ccccc3)[C@@H](c3ccccc3)N2[C@@H](c2ccc(O)cc2)[C@]12C(=O)Nc1ccc(C#CC3=CCCCC3)cc12` stands 0.571.

Test system in the next assay: not listed separately
The assay is described as follows: small-molecule microarray binders of probe aWnt5a, primary screen, biochemical, biotinylated probe, 635/667 nm fluorescence (AID 1113).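 Also: score merges 667 nm fluorescence intensity with signal-to-noise per printed feature.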 To be noted: higher = more signal.
For `CCCCCCCCCCC(O)C1C=CC2C(=O)N(C)C(=O)C2N1N1CCCCC1` (stereo unspecified), the composite z-score was -0.196.
`CCCC[C@@H]1C[C@H]1[C@@H](NC(=O)Cc1ccccc1)c1ccc(Cl)cc1`: the composite z-score is 0.225.
On to `CC(C)=CCN(C(=O)C#Cc1ccccc1)[C@H](CO)c1ccccc1`, for which the composite z-score is -0.0346.
Still for that read-out and setting: under `COc1ccc(NC(=O)O[C@H]2[C@H](OC(=O)Nc3ccc4c(c3)OCO4)[C@H](OC(=O)Nc3ccc4c(c3)OCO4)[C@@H](OC)O[C@@H]2CO)cc1` stands -0.0643.
Same read-out and setting: next, `CCCC[C@H]1OB(O)C[C@H]2C1=C(C)C[C@H]1C(=O)C=CC(=O)[C@H]12`: -0.132.
`CO[C@H]1O[C@H](CO)[C@@H](OC(=O)Nc2ccccc2)[C@@H]2OC(=O)[C@H](Cc3ccccc3)C/C=C/C[C@@H](Cc3ccccc3)C(=O)O[C@@H]12` showed a composite z-score of -0.0545.
Same read-out and setting: next, `C[C@H]1C2[C@H](Cc3ccccc3)NC(=O)[C@]23C(=O)NCC(=O)N2CCC[C@H]2C(=O)NC/C=C\C/C=C/C3[C@@H]2O[C@]12C` (stereo partly specified): -0.0417; `[N-]=[N+]=NCc1ccccc1C[C@]1(C(=O)O)COC(c2ccc(OCCCO)cc2)=N1`: -0.15.
`CC(C)CNC(=O)[C@@]1(C)c2ccccc2C(=O)N(Cc2cc(F)cc(C(F)(F)F)c2)[C@H]1c1ccc(CO)cc1` returned a composite z-score of -0.17.
In turn, `CN(C)CCCNC(=O)[C@@H]1c2ccccc2C(=O)N(C2Cc3ccccc3C2)[C@H]1c1ccc(CO)cc1` displayed a composite z-score of 0.0436.
Same read-out and setting: next, `CCN(CC)c1ccc(N2CC=CC34O[C@@H]5C=CCOC(=O)[C@@H]5[C@H]3C(=O)N(CCO)[C@@H]4C2=O)cc1` (stereo partly specified): -0.25.
In turn, `COc1ccccc1CN1C(=O)c2ccccc2[C@@H](C(=O)NCCCN(C)C)[C@@H]1c1ccc(CO)cc1` gave a composite z-score of -0.0529.
Same read-out and setting: under `COc1cc(OC)c(C(O)C2C=CC3C(=O)N(c4ccccc4)C(=O)C3N2Nc2ccccc2F)cc1Br` (stereo unspecified) stands -0.0462; under `CC(=O)c1ccc(C(O)C2C=CC3C(=O)NC(=O)C3N2Nc2ccc(Cl)cc2Cl)cc1` (stereo unspecified), -0.0161.
`C=CCC(OC(C)=O)[C@@H]1[C@@H](N(Cc2cc3ccccc3o2)C(=O)Cc2ccc(OC)cc2)c2cc(OCCCO)ccc2N1C(=O)Cc1ccc(OC)cc1` (stereo partly specified) registered a composite z-score of -0.0981.
The same measure, in the same setting: next, `COCCCN1C(=O)[C@@]2(Cc3ccccc31)c1ccccc1C(=O)N(Cc1ccccc1OC)[C@H]2c1ccc(CO)cc1`: 0.0759.
Same read-out and setting: next, `COc1ccc(C#Cc2ccc3c(c2)[C@]2(C(=O)N3)[C@H](C(=O)Nc3nc4ccccc4s3)[C@H]3C(=O)O[C@H](c4ccccc4)[C@H](c4ccccc4)N3[C@@H]2c2ccc(OCCO)cc2)cc1`: 0.0377; `CC(C)C[C@H]1NC(=O)[C@@H](C)NC(=O)[C@@]23C(=O)N[C@@H](Cc4ccccc4)C2[C@H](C)[C@@]2(C)O[C@H]2C3/C=C/C/C=C\CNC1=O` (stereo partly specified): -0.175.
As to `CC(C)C[C@H]1NC(=O)[C@@]23C(=O)N[C@@H](Cc4ccccc4)C2[C@H](C)[C@@]2(C)O[C@H]2C3/C=C/C/C=C\CNC(=O)[C@@H]2CCCN2C1=O` (stereo partly specified), the composite z-score is -0.0704.
The same measure, in the same setting: next, `COc1ccc(C(O)C2C=CC3C(=O)N(C)C(=O)C3N2Nc2ccc([N+](=O)[O-])cc2[N+](=O)[O-])cc1OCc1ccccc1` (stereo unspecified): 0.112; `[N-]=[N+]=Nc1ccccc1[C@@H]1OC(c2ccc(OCCCO)cc2)=N[C@]1(Cc1ccccc1)C(N)=O`: -0.166.
Same read-out and setting: next, `CN(C)C(=O)[C@@]1(CCS(=O)(=O)c2ccccc2)N=C(c2ccc(OCCCO)cc2)O[C@H]1c1ccccc1N=[N+]=[N-]`: 0.0445.
The same measure, in the same setting: next, `CN1C(=O)[C@]2(CCC(=O)OC(C)(C)C)N=C(c3ccc(OCCCO)cc3)O[C@@H]2c2ccccc21`: 0.0279; `C[N+](C)(C)CCCCCCNC(=O)[C@@H]1C[C@@H]2C(=O)N[C@@H](Cc3ccccc3)C(=O)N2[C@@H]1c1ccc(O)cc1`: -0.0236.
The compound `CCCC=C(CCC)[C@@H](NS(=O)(=O)c1ccc(Cl)cc1)c1ccccc1` came in with a composite z-score of 0.954.
On the same count and under the same terms, under `CO[C@H]1O[C@H](CO)[C@@H](OC(=O)Nc2ccc(C(F)(F)F)cc2)[C@H](OC(=O)Nc2ccccc2-c2ccccc2)[C@@H]1OC(=O)Nc1ccccc1-c1ccccc1` stands 0.0181; under `CC(C)[C@@H](C(=O)O)n1cc(-c2ccccc2)nn1`, 0.0145.
The same measure, in the same setting: under `C=CCNC(=O)[C@@H]1[C@H]2C(=O)O[C@H](c3ccccc3)[C@H](c3ccccc3)N2[C@H](c2ccc(O)cc2)[C@@]12C(=O)Nc1ccc(C#CC3(O)CCCCCC3)cc12` stands -0.127; under `O=C1N(CCS(=O)(=O)c2ccccc2)c2ccccc2[C@@H]2OC(c3ccc(OCCCO)cc3)=N[C@]12CCS(=O)(=O)c1ccccc1`, 0.0142.
On the same count and under the same terms, under `CCOC(=O)C1=CC[C@@H](c2ccccc2)N(S(=O)(=O)c2ccc(C)cc2)[C@H]1C#N` stands 0.0044; under `COc1ccc([Si](C)(C)[C@H]2[C@H](CCO)O[C@@]3(C(=O)N(Cc4ccccc4)c4ccc(N(C=O)c5ccccc5)cc43)[C@@H]2C)cc1`, -0.0512.
For `COc1cccc(C[C@H]2C[C@@H](CO[Si](C(C)C)(C(C)C)C(C)C)N3C(=O)[C@@]4(C(C)=O)O[C@@]23[C@@H]2C(=O)N(C)C(=O)[C@@H]24)c1`, the composite z-score is -0.0364.
As to `C=CC[C@@]1(C(=O)O)N=C(c2ccc(OCCCO)cc2)O[C@@H]1c1ccccc1CN=[N+]=[N-]`, the composite z-score turned out to be 0.115.
On the same count and under the same terms, under `CCCCNC(=O)c1ccc(C#C[Si](C)(C)C)c(OC(C)=O)c1` stands -0.191; under `C=CCNC(=O)[C@H]1[C@@H]2C(=O)O[C@@H](c3ccccc3)[C@@H](c3ccccc3)N2[C@@H](c2ccc(O)cc2)[C@]12C(=O)Nc1ccc(C#CC3=CCCCC3)cc12`, 0.163.
